Source: PubChem BioAssay
A selection: hits, their analogues and other compounds. The true share with any hit is near 3.4%.
ADAM17 inh – inhibits human ADAM17. inhibition, % at 6.95 µM. recombinant ADAM17, EDANS/DABCYL FRET peptide cleavage. 0.83% of 370,000 active;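 active = inhibition above the mean of compounds lying between control limits plus 3 SD, set per campaign, cut at about 8.5% in these data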;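 note: 0% = DMSO-only wells as the low control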
sPLA2-III inh – Blocks human group III sPLA2 activity | QFRET BODIPY PC-A2 liposome hydrolysis, fluorescence | inhibition, % at 12.2 µM | 0.56% of 370,000 active | AID 743126;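 active = inhibition above mean plus 3 SD of compounds lying within the high and low control bounds, cut at about 19% in these data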;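 note: 0% = median of test compound wells and 100% = no enzyme DMSO wells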
PLC-beta3 inh – PLC-beta3 (human) inhibition, primary screen; Q01970; Purified PLC-beta3, fluorogenic substrate, fluorescence; inhibition, % at 12.2 µM; 0.18% of 370,000 active; in the data active = inhibition above about 11%;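 note: 0% = median of compound wells on plate and 100% = full blocker control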
ADAM10 inh – inhibits human ADAM10; O14672; recombinant ADAM10, EDANS/DABCYL FRET peptide cleavage, 3 h; inhibition, % at 7 µM; 0.62% of 370,000 active; AID 720582;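 active = inhibition above a per-campaign cutoff equal to the mean of compounds falling between control-based bounds plus 3 SD, cut at about 20% in these data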;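 note: 0% = DMSO wells while the 100% control is not disclosed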
proKLK7 act – activators of human kallikrein-7 zymogen; 0.9% of 370,000 active; purified proKLK7, EDANS-DABCYL substrate fluorescence; 100% is mature enzyme control, 0% vehicle; activation, % at 7 µM; AID 652039;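 active = activation above the mean of all tested compounds plus 3 SD, computed per campaign excluding outliers beyond control limits, cut at about 13% in these data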
PLC-gamma1 inh – blocks human PLC-gamma1 enzyme activity. P19174. purified PLC-gamma1, fluorogenic substrate, fluorescence. inhibition, % at 12.2 µM. 0.84% of 370,000 active. AID 720700
PLCgamma1 ctr – PLC-gamma1 inhibition, counter-screen for PLC-beta3 hits | AID 743258 | purified PLC-gamma1, fluorogenic substrate, fluorescence | shares compounds with PLC-gamma1 inh | inhibition, % at 12.3 µM | 3.1% of 3,300 active
PLCbeta3 conf – human PLC-beta3 inhibition, confirmation | AID 743261 | inhibition, % at 12.3 µM | shares compounds with PLC-gamma1 inh | 1% of 3,300 active | purified PLC-beta3, fluorogenic substrate fluorescence; in the data active = inhibition above about 11%
An asterisk follows results filed as active; x = no result given. Cut-off read from the data, not from the text of the source, unless noted: active = inhibition above about 9.5%; inactive = the rest.

SMILES	ADAM17 inh	sPLA2-III inh	PLC-beta3 inh	ADAM10 inh	proKLK7 act	PLC-gamma1 inh	PLCgamma1 ctr	PLCbeta3 conf
CCCC[C@H]1C2CC(OC(=O)Nc3ccccc3)C(C2)[C@H]2CCCCN21 (some centres not stated)	-5.5	10.7	-1.4	-5.2	-0.3	0.0	x	x
O=C(Nc1ccc(Cl)c(Cl)c1)N1CCCCCC1	-0.3	7.6	-6.7	-14.4	0.2	-0.4	x	x
O=C(O)CCCNS(=O)(=O)c1ccc(F)cc1	-0.3	-2.1	5.7	0.8	0.0	9.7*	-6.9	-4.8
COC1CCN(C(=O)c2ccc(OC3CCN(Cc4ccccn4)CC3)cc2)CC1	-20.4	9.7	-11.9	-0.1	0.4	10.1*	-3.6	0.0
CC(C)c1ccc(Oc2cccc3c2S(=O)(=O)N([C@H](C)c2ccccc2)C[C@@H](COCc2ccccc2)O3)cc1	-2.0	5.5	0.9	-5.7	0.4	0.0	x	x
O=C(NCCc1ccncc1)C(F)(F)F	-8.2	12.2	-0.5	-11.4	-0.2	11.4*	-1.6	1.0
O=S(=O)(c1ccc(F)c(F)c1)N1CCN(Cc2ccc3c(c2)OCO3)CC1	1.9	-4.5	4.2	8.2	0.7	11.5*	-0.3	0.0
CN(C)[C@@H]1CCN(c2cccc3c2S(=O)(=O)N2CC[C@H](C2)O3)C1	-4.3	-1.7	1.6	-1.8	-0.1	2.8	x	x
CCOc1ccc(NC(=O)CC2C(=O)N(C)C(=S)N2CCCc2ccccc2)cc1 (configuration not stated)	2.2	-10.1	0.9	6.4	-0.5	5.0	x	x
Cc1ccc(C(=O)N(C)[C@H]2C[C@H]3c4[nH]c5c(-c6ccccc6)cccc5c4CCN3C(=O)[C@H]2[C@H](C)O)cc1	-52.5	-3.0	-91.7	-195.1	-1.9	-71.0	x	x
CN(C(=O)COC(=O)c1ccc2ccccc2n1)C1CCCCC1	6.3	4.9	4.3	-12.5	0.2	10.4*	-5.4	-0.9
CCN(CC)c1nc(N)c([N+](=O)[O-])c(NCCO)n1	5.7	1.4	8.3	14.2	0.6	10.3*	-1.1	5.0
Cc1ccc2c(c1)c1c3n2CCN(C=O)C3CCC1 (configuration not stated)	-18.4	13.2	-72.1	-18.0	0.3	-52.9	x	x
CC(=NNc1cc(C)c2ccccc2n1)c1ccccn1	-4.9	1.7	-4.7	-11.0	0.0	-1.4	x	x
CSC(=N/N=C(\N)c1cnccn1)SC	4.9	3.2	6.2	6.3	-0.8	12.9*	4.9	1.0
Cc1cccc(CN(C)CCc2ccccn2)c1	-3.9	0.0	0.4	0.7	-0.1	1.2	x	x
O=C(N/C(=C/c1ccccc1)C(=O)N1CCCCCC1)c1ccccc1	-1.9	2.6	1.1	-11.2	-0.3	-0.8	x	x
CN(CC(=O)Nc1ccc(F)cc1Cl)Cc1cccs1	2.7	-2.6	-2.0	-3.0	0.3	0.5	x	x
CCCCN(C)C(=O)c1cn(C(C)c2ccccc2)nn1 (configuration not stated)	-3.1	15.1	1.1	-6.7	-0.7	0.0	x	x
O=C(N/N=C/C(Cl)=C/c1ccc([N+](=O)[O-])cc1)C(=O)Nc1cccc(C(=O)O)c1	5.2	10.2	6.3	11.8	0.7	13.0*	-22.5	-18.7
O=C(Nc1ccccc1[N+](=O)[O-])NC1CCCCN(Cc2cccc(Cl)c2)C1=O (configuration not stated)	2.2	0.0	1.3	6.3	0.3	1.9	x	x
CC(C)NC(=O)C1(C)Cc2c(-c3ccc(C(N)=O)cc3)ccnc2O1 (configuration not stated)	-5.7	9.1	12.4*	-16.9	-1.1	1.4	-6.5	-1.6
CCOc1cc(/C=N/NC(=O)N/N=C/c2ccc(O)c(OCC)c2)ccc1O	-2.3	-12.6	13.0*	8.3	0.3	5.9	3.8	-1.6
CCOc1ccc(CO/N=C/c2c(C)[nH]c(=O)[nH]c2=O)cc1	5.8	2.9	0.3	4.4	-0.6	13.1*	-2.1	-1.9
CCCn1c(SCC(=O)Nc2nc3c(s2)CCCC3)nc2c1c(=O)n(C)c(=O)n2C	-0.5	9.0	6.6	2.9	0.0	10.4*	1.3	0.8
SMILES	ADAM17 inh	sPLA2-III inh	PLC-beta3 inh	ADAM10 inh	proKLK7 act	PLC-gamma1 inh	PLCgamma1 ctr	PLCbeta3 conf
COc1cc(C(=O)Nc2ccc(Br)cc2C(=O)c2cc(OC)c(OC)c(OC)c2)cc(OC)c1OC	5.8	1.0	8.8	0.8	0.3	15.5*	-0.5	-8.1
O=C(N/N=C/c1ccccn1)c1ccccc1	3.4	0.5	4.5	3.0	0.1	10.6*	-11.3	-6.5
CCOc1ccc(C(=O)NC(=S)Nc2ccccc2N2CCOCC2)cc1Br	-3.7	17.1	1.3	-7.3	-0.3	9.9*	2.2	2.7
CCOC(=O)[C@]12CCCC=C1N(CCCOC)C(=O)[C@@H]2CC(=O)N1CCN(C(=O)c2ccco2)CC1	-4.7	8.1	-0.1	-11.3	0.2	-0.5	x	x
N/C(=N\NS(=O)(=O)c1ccc(Cl)cc1)c1ccccn1	3.9	11.2	3.4	6.2	-0.1	10.3*	-3.2	-2.8
Cc1ccc(S(=O)(=O)c2ccc(Cl)cc2)cc1S(=O)(=O)NC(C)C(=O)O (configuration not stated)	2.9	15.2	-1.9	-12.5	-0.2	10.2*	-5.6	-3.3
CCN1C(=O)N(C(C)=O)[C@@H]2C[C@H](C(=O)N3CCCC3)[C@H](C)[C@H](c3ccccc3)C[C@@H]21	-0.8	13.9	0.4	-14.2	-0.5	1.5	x	x
S=C(Cc1ccc(-c2ccccc2)cc1)N1CCOCC1	4.9	-1.7	-3.8	7.7	0.3	9.9*	-6.8	-3.3
CCCOc1ccc(C2C(=O)N(C3CCCCC3)CC(=O)N2C2CC2)cc1OC (configuration not stated)	-5.4	-0.4	-1.5	-1.1	-0.2	13.2*	-5.8	-3.4
Cc1nc(SCC(=O)N(C)c2ccccc2)[nH]c(=O)c1C	-2.5	2.7	2.0	-1.5	x	1.3	x	x
Cc1ccccc1Cn1cc(CN2[C@H](CC(C)C)COc3cc(Br)ccc3S2(=O)=O)nn1	-9.1	-0.3	-0.8	-18.6	0.2	-1.7	x	x
COc1ccnc2c1c(=O)n(Cc1ccc(Cl)cc1Cl)c(=O)n2C	-0.6	-0.6	-3.8	0.9	-0.5	9.8*	-13.6	-9.1
Cc1ccc(/C=N\NC(=O)CN2CCN(S(=O)(=O)c3ccc(Br)cc3)CC2)s1	0.1	-13.4	-4.3	-2.5	-0.2	-3.3	x	x
CN(CCOC(=O)c1cc2ccccc2o1)C1CN(Cc2cn(Cc3ccccc3Cl)nn2)S(=O)(=O)C1 (configuration not stated)	-1.7	-4.7	-13.2	-7.6	0.2	-1.3	x	x
Cc1ccccc1C(=O)NCCCc1ccccc1	-2.6	4.5	2.6	-11.3	-0.2	11.1*	-0.2	-2.0
COc1cccc(CNC(=O)[C@H]2CCCN2C(=O)[C@H]2CCCN2C(=O)OC(C)(C)C)c1	-0.4	3.2	3.0	0.1	-0.2	-1.5	x	x
Cc1ccccc1CN1CCCCC(NC(=O)Nc2cccc(F)c2)C1=O (configuration not stated)	0.0	-4.7	2.8	13.5	0.1	5.6	x	x
